CYP2C19 act: activators of human cytochrome P450 2C19 | 96,000 tested, under 10 active | recombinant CYP2C19, luciferin-H EGE luminescence; hits give high values; 0 = fully inhibited enzyme, 1 = untreated enzyme | P33261 | activation factor at 5 µM | AID 1025;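 active = activation factor of at least 2 at 5 µM in the primary screen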;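 also: 0 = wells with 2.5 mM tranylcypromine and 1 = vehicle-only wells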
CYP2C9 activ: CYP2C9 (human) activation; P11712; recombinant CYP2C9, luciferin-H conversion, luminescence; hits give high values; factor 1 = untreated enzyme, 0 = blocked; activation factor at 5 µM; 1.4% of 96,000 active;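 active = activation factor of 2 or more for CYP2C9 at a 5 µM dose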;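 also: 0 = sulfaphenazole-blocked wells and 1 = vehicle-only wells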
Target sequence (P11712 whole entry, looked up): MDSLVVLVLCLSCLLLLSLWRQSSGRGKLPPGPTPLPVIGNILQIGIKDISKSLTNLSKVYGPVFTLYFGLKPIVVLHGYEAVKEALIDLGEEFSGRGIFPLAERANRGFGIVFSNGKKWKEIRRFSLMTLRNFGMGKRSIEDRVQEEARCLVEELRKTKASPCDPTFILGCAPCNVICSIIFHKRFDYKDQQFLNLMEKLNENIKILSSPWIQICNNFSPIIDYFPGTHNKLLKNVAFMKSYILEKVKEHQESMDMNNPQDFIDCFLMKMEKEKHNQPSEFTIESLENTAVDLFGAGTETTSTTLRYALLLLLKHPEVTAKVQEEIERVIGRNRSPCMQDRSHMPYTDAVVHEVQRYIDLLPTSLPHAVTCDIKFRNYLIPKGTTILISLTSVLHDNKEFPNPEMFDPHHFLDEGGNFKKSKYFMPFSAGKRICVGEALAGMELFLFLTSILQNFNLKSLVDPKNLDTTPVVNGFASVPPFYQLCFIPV
CYP2C19 inhib: blocks human cytochrome P450 2C19; P33261; inhibition, % at 5 µM; 21% of 96,000 active; CYP2C19 Supersomes, luciferin-H EGE luminescence, 30 min;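 active = CYP2C19 inhibition above a set limit at 5 µM in the primary screen, cut at about 50% in these data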;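 also: plate controls were negative control wells for no effect and 2.5 mM tranylcypromine positive control for full effect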
CYP2C9 inh: inhibitors of human CYP2C9. P11712. CYP2C9 Supersomes, luciferin-H conversion, luminescence. inhibition, % at 5 µM. 20% of 96,000 active. AID 777;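 active = blocking of liver enzyme CYP2C9 beyond about 50% at 5 µM, limit read from the data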
Numbers without * were called inactive. Compounds with a hit are over-represented: about 31% of the library has one in this group of screens.

What do the screens show for `CCOC(=O)c1c(C)n(O)c2ccc(Cl)cc2c1=O`?
CYP2C19 act: 0.9; CYP2C9 activ: 1; CYP2C19 inhib: 6; CYP2C9 inh: 4

What do the screens show for `COc1ccc(NC(=O)c2c(NC(=O)CNCc3ccco3)sc3c2CCC3)cc1`?
CYP2C19 act: 0.4; CYP2C9 activ: 0.1; CYP2C19 inhib: 63*; CYP2C9 inh: 93*

Results for CC1CCN(S(=O)(=O)c2ccc3ncn(CC(=O)N(C)Cc4ccccc4)c(=O)c3c2)CC1 ?
CYP2C19 act: 0.8; CYP2C9 activ: 0.5; CYP2C19 inhib: 18; CYP2C9 inh: 49

Results for O=C(c1cccnc1)N1CCc2ccccc2C1 ?
CYP2C19 act: 0.8; CYP2C9 activ: 1.1; CYP2C19 inhib: 25; CYP2C9 inh: -8

What do the screens show for `O=C(NCCN1CCOCC1)c1csc2c1CCCCC2`?
CYP2C19 act: 1; CYP2C9 activ: 1.1; CYP2C19 inhib: 1; CYP2C9 inh: -12

How did Cc1csc(NC(=O)CSc2nc3ccccc3c(=O)[nH]2)n1 do in these assays?
CYP2C19 act: 0.9; CYP2C9 activ: 0.4; CYP2C19 inhib: 8; CYP2C9 inh: 55*

Results for Cc1ccc2c(c1)c1c(n2CC(O)Cn2c(C)nc3ccccc32)CCCC1 (stereo unspecified) ?
CYP2C19 act: 0.9; CYP2C9 activ: 0.2; CYP2C19 inhib: 14; CYP2C9 inh: 77*

Results for O=C(CSc1nnc(CNc2cccc(Cl)c2)o1)OC1CCCCC1 ?
CYP2C19 act: 0.7; CYP2C9 activ: 0.6; CYP2C19 inhib: 29; CYP2C9 inh: 39

What do the screens show for `Cc1nnc(NC(=O)CSc2nc3c(c(=O)n2CCc2ccccc2)SC(C)C3)s1` (stereo unspecified)?
CYP2C19 act: 1; CYP2C9 activ: 0.9; CYP2C19 inhib: 1; CYP2C9 inh: 8

Results for COC(=O)c1sc(NC(=O)CSc2nc3cccnc3n2C2CCCCC2)nc1C ?
CYP2C19 act: 0.3; CYP2C9 activ: 0.2; CYP2C19 inhib: 73*; CYP2C9 inh: 84*

What do the screens show for `Nn1c(SCc2cccc(C(F)(F)F)c2)nnc1-c1ccco1`?
CYP2C19 act: 0.1; CYP2C9 activ: 1.6; CYP2C19 inhib: 94*; CYP2C9 inh: -61

How did CC(C)Cn1c(Cc2ccccc2)n[nH]c1=S do in these assays?
CYP2C19 act: 0.6; CYP2C9 activ: 1.2; CYP2C19 inhib: 40; CYP2C9 inh: -23

How did COc1cc(NC(=O)c2ccc3c(c2)OCO3)ccc1NC(=O)C(C)C do in these assays?
CYP2C19 act: 0.5; CYP2C9 activ: 0.6; CYP2C19 inhib: 45; CYP2C9 inh: 44

How did CCc1ccc2oc(=O)cc(CN(C)Cc3ccccc3)c2c1 do in these assays?
CYP2C19 act: 1; CYP2C9 activ: 0.8; CYP2C19 inhib: 5; CYP2C9 inh: 16

What do the screens show for `CCc1nnc(NC(=O)C2CCN(c3cnccn3)CC2)s1`?
CYP2C19 act: 0.9; CYP2C9 activ: 0.8; CYP2C19 inhib: 5; CYP2C9 inh: 25

How did c1ccc(OCCCCn2cnc3ccccc32)cc1 do in these assays?
CYP2C19 act: 0.4; CYP2C9 activ: 0.9; CYP2C19 inhib: 60*; CYP2C9 inh: 9

How did COc1cccc(C(=O)N2CCN(Cc3cccc(F)c3)CC2)c1 do in these assays?
CYP2C19 act: 0; CYP2C9 activ: 0.6; CYP2C19 inhib: 98*; CYP2C9 inh: 44

How did CCOC(=O)CC1C(=O)NCCN1C(=O)Nc1ccccc1 (stereo unspecified) do in these assays?
CYP2C19 act: 0.7; CYP2C9 activ: 0.9; CYP2C19 inhib: 26; CYP2C9 inh: 6

How did O=c1c(Cl)nc2cc(Cl)ccc2n1CCNc1ncc(C(F)(F)F)cc1Cl do in these assays?
CYP2C19 act: 0.3; CYP2C9 activ: 0.5; CYP2C19 inhib: 73*; CYP2C9 inh: 47

Results for CCc1ccc(-c2csc3ncn(CC(=O)N4CCOCC4)c(=O)c23)cc1 ?
CYP2C19 act: 1.1; CYP2C9 activ: 1; CYP2C19 inhib: -6; CYP2C9 inh: 3

What do the screens show for `CCOC(=O)Nc1cccc(Nc2ccccc2)c1`?
CYP2C19 act: 0.2; CYP2C9 activ: 0.2; CYP2C19 inhib: 79*; CYP2C9 inh: 75*

How did O=c1c2ccccc2c2ccccc2c(=O)n1Cc1ccco1 do in these assays?
CYP2C19 act: 0.2; CYP2C9 activ: 0.3; CYP2C19 inhib: 81*; CYP2C9 inh: 73*

How did Cc1noc(C)c1CSc1ncnc2sc(C)c(C)c12 do in these assays?
CYP2C19 act: 0.6; CYP2C9 activ: 0.5; CYP2C19 inhib: 37; CYP2C9 inh: 49

What do the screens show for `O=C(O)c1cccc(COc2ccccc2Cl)c1`?
CYP2C19 act: 0; CYP2C9 activ: 0; CYP2C19 inhib: 97*; CYP2C9 inh: 95*

How did CCC(=O)Nc1ccc(S(=O)(=O)c2ccc(NC(=O)CC)cc2)cc1 do in these assays?
CYP2C19 act: 0.7; CYP2C9 activ: 0.3; CYP2C19 inhib: 28; CYP2C9 inh: 70*
